What all share (type): functional
For assay [1], the system named is Plasmodium falciparum. Briefly: GSK_TCMDC: Inhibition of Plasmodium falciparum 3D7 in whole red blood cells, using parasite LDH activity as an index of growth. Test compounds present at 2uM.
Assay [2] relates to Plasmodium falciparum. Kind of assay: GSK_TCMDC: Inhibition of Plasmodium falciparum Dd2 in whole red blood cells, using parasite LDH activity as an index of growth. Test compounds present at 2uM.
Assay [3] has as its system HepG2. Briefly: GSK_TCMDC: Percent inhibition of human HepG2 cell line. Test compounds present at 10uM.

59 compounds from ChEMBL document CHEMBL1157539, “Thousands of chemical starting points for antimalarial lead identification” (Nature, 2010) can be followed below.

Molecules are shown by their SMILES.

The Inhibition is the percentage by which the read-out fell short of the control. A lower Inhibition goes with little suppression. As to `Cc1nc(C)c(-c2ccc(Br)cc2)c(O)c1Br`, the Inhibition in assay [1] is 98%; in assay [2], 95%; in assay [3], 9%.
On to `O=C1c2ccccc2C(=O)N1CCOc1c(Br)cc(Br)cc1CNCCCNc1cc(=O)c2ccccc2[nH]1`, for which the Inhibition in assay [1] is 92%; in assay [2], 12%; in assay [3] it was 10%.
`COc1ccc2nccc([C@@H](O)CN3CCC(NCCOc4cc(C(F)(F)F)ccc4F)CC3)c2c1.O=C(O)C(=O)O`: the Inhibition in assay [1] was found to be 100%; in assay [2], 83%; in assay [3], 13%.
On to `CN1CCC(C(=O)N(Cc2ccc(-c3ccc(CNCCc4ccccc4)cn3)cc2)C2Cc3ccccc3C2)CC1.O=C(O)C(F)(F)F`, for which the Inhibition in assay [1] is recorded as 88%; in assay [2] it was 97%; in assay [3] it was 65%.
In the case of `CN1CCN(Cc2ccc(OCc3cccc(COc4ccc(CN5CCN(C)CC5)cc4I)c3)c(I)c2)CC1.Cl`, the Inhibition in assay [1] is given as 92%; in assay [2] it was 69%; in assay [3], 93%.
For the compound `CC(C)Nc1nc(NC2CCCCC2)nc(N2CCCCCCC2)n1`, the Inhibition in assay [1] turned out to be 86%; in assay [2] it was 96%; in assay [3] it was 13%.
For `COc1ccc2nccc([C@@H](O)CN3CCC(NCc4cc5c(Cl)cccc5[nH]4)CC3)c2c1.O=C(O)C(=O)O`, in that order: 100%, 74% and 40%.
As for `COc1cc(NC(=O)CCCCCCCN2CCN(C)CC2)c2ncccc2c1`, the Inhibition is 95% in assay [1], 83% in assay [2] and 2% in assay [3].
As for `O=C(O)C(F)(F)F.c1ccc(-n2ncc(CNCc3ccc(-c4ccc(-c5nc6ccccc6[nH]5)s4)cc3)n2)cc1`, the values for the Inhibition in assay [1], in assay [2] and in assay [3] were 93%, 46% and 27%, respectively.
Regarding `O=C(Nc1ccc(CCNCc2ccccc2)cc1)Nc1ccc(OC(F)(F)F)cc1.O=C(O)C(F)(F)F`, the Inhibition in assay [1] was 100%; in assay [2] it was 22%; in assay [3], 0%.
With `COc1cc(C=Cc2ccc3ccccc3n2)cc(Br)c1OCC(=O)N(C)C`, the Inhibition is 99% in assay [1], 87% in assay [2] and 28% in assay [3].
`Fc1ccc(-c2nc(NCc3cccc(C(F)(F)F)c3)nn2-c2cccc(C(F)(F)F)c2)cc1C(F)(F)F`: the Inhibition in assay [1] stood at 90%; in assay [2], 58%; in assay [3], 2%.
Turning to `CC(=NNC(=N)N)C(=O)Nc1ccc(Cl)c(Cl)c1.O=S(=O)(O)O`, the Inhibition is 100% in assay [1], 97% in assay [2] and 0% in assay [3].
Regarding `COc1cc(C(=O)N2CCC(CCN3CCC4(CC3)CN(S(C)(=O)=O)c3ccccc34)CC2Cc2ccc(Cl)c(Cl)c2)cc(OC)c1OC.Cl` (configuration not stated), the results for the Inhibition in assay [1], in assay [2] and in assay [3] were 100%, 99% and 29%, respectively.
For `O=C(Nc1cccnc1)c1cc(C(=O)Nc2cccnc2)cc([N+](=O)[O-])c1`, in that order: 100%, 100% and 0%.
As for `[O-][S+]1c2ccccc2Sc2ccccc21`, the Inhibition in assay [1] turned out to be 99%; in assay [2], 0%; in assay [3], 48%.
Turning to `Cl.Cn1cc(Br)c(-c2cccc(Nc3ccnc4cc(-c5nccs5)ccc34)c2)n1`, the Inhibition stood at 91% in assay [1], 32% in assay [2] and 37% in assay [3].
For the compound `O=C(Nc1cccc(C(F)(F)F)c1)N1CCOC(CCN2CCC(c3ccccc3)CC2)(c2ccc(Cl)c(Cl)c2)C1` (configuration not stated), the Inhibition was found to be 87% in assay [1], 69% in assay [2] and 15% in assay [3].
Turning to `COc1ccccc1-c1cc(C(=O)N2CCN(S(=O)(=O)c3ccc(C)cc3)CC2)[nH]n1`, the Inhibition was 88% in assay [1], 88% in assay [2] and 0% in assay [3].
Take `COc1ccccc1N(C)CCNc1cc(C)nc(Nc2ccccc2)n1`: the values for the Inhibition in assay [1], in assay [2] and in assay [3] were 96%, 13% and 10%, respectively.
As to `CC(C)N1CCC(N(Cc2ccc(-c3ccc(C(F)(F)F)cc3)cc2)C(=O)Cn2c(SCc3cccc(F)c3F)nc(=O)c3ccccc32)CC1.O=C(O)C(O)C(O)C(=O)O`, the Inhibition in assay [1] is on record as 91%; in assay [2] it was 75%; in assay [3], 74%.
Turning to `Cc1[nH]c2ccccc2c1C(=O)CSc1nn(-c2ccccc2)c(=S)s1`, the Inhibition in assay [1] stood at 100%; in assay [2] it was 99%; in assay [3], 0%.
Consider `Nc1cccc(CNCc2ccc(-c3cccc(-c4nc5cc(C(F)(F)F)ccc5[nH]4)c3)cc2)c1.O=C(O)C(F)(F)F`, for which the Inhibition is 100% in assay [1], 100% in assay [2] and 60% in assay [3].
In the case of `Cc1ccc(NS(=O)(=O)c2ccc(C(C)N3CCC(N4CCCCC4)CC3)cc2)cc1C` (configuration not stated), the results for the Inhibition in assay [1], in assay [2] and in assay [3] were 97%, 82% and 66%, respectively.
Regarding `CS(=O)(=O)c1cccc(-c2ccc3oc(C(N)=O)c(NC(=O)c4cccs4)c3c2)c1`, the results for the Inhibition in assay [1], in assay [2] and in assay [3] were 86%, 77% and 11%, respectively.
As for `COc1c(C)[nH]c(C)c(-c2ccc(Oc3cccc(C(F)(F)F)c3)cc2)c1=O`, the values for the Inhibition in assay [1], in assay [2] and in assay [3] were 98%, 96% and 40%, respectively.
Turning to `Cc1c(C(=O)N(C)C)sc2c1c(=O)n(Cc1ccccc1)c(=O)n2CC(=O)Nc1ccccc1F`, the figures for the Inhibition in assay [1], in assay [2] and in assay [3] were 97%, 98% and 13%, respectively.
For `CC(NC(=O)c1ccc(O)c(-c2ccc(Cl)c(Cl)c2)c1)C(=O)NCCN1CCCC1` (configuration not stated), in that order: 99%, 9% and 0%.
For `COc1ccc2nccc([C@@H](O)CN3CCC(NCc4cc5ccccc5[nH]4)CC3)c2n1.O=C(O)C(=O)O`, in that order: 100%, 55% and 17%.
For `Cc1cccc(C)c1/N=C1\NC(=S)N(c2cccc(Cl)c2)C12CCC(C(C)(C)C)CC2` (configuration not stated), in that order: 87%, 53% and 4%.
Take `Cc1cc(C2CCN(CCCCNC(=O)c3ccc(NC(=O)c4ccc(Cl)cc4)cc3)CC2)c(C)cc1OCc1cccnc1`: the Inhibition in assay [1] stood at 100%; in assay [2], 90%; in assay [3], 39%.
For `c1ccc(CCNc2nc(NCC(c3ccccc3)c3ccccc3)c3nc[nH]c3n2)cc1`, in that order: 100%, 95% and 9%.
Regarding `C[C@@H](N)C#Cc1cc2c(Nc3ccc(OCc4cccc(F)c4)c(Cl)c3)ncnc2s1.O=CO`, the Inhibition was determined as 89% in assay [1], 23% in assay [2] and 17% in assay [3].
Regarding `COc1ccc(Nc2nc(N/N=C/c3cc(Br)ccc3O)nc(Nc3ccc([N+](=O)[O-])cc3)n2)cc1`, the values for the Inhibition in assay [1], in assay [2] and in assay [3] were 97%, 37% and 27%, respectively.
With `CC(C)(CNC(=O)C1CCN(Cc2ccoc2)CC1)c1nc(-c2ccc(Cl)c(O)c2)c(-c2ccncc2)[nH]1.Cl`, the Inhibition in assay [1] was 93%; in assay [2], 66%; in assay [3], 0%.
Take `COc1cc(/C=N/Nc2nc(Nc3ccccc3)nc(Nc3ccccc3)n2)ccc1OCc1ccccc1[N+](=O)[O-]`: the Inhibition in assay [1] worked out at 98%; in assay [2], 18%; in assay [3], 8%.
As for `O=C(NC1CCN(CCCc2ccccc2)CC1)c1ccc(-c2cccc(C(F)(F)F)c2)s1.O=C(O)C(F)(F)F`, the Inhibition stood at 95% in assay [1], 47% in assay [2] and 93% in assay [3].
For `CCc1ccc(NC(=O)N(CCCN2CCN(C)CC2)Cc2csc(-c3ccc(CNCc4ccccc4)cc3)n2)cc1.O=C(O)C(F)(F)F`, in that order: 99%, 80% and 17%.
In the case of `CC(=O)Nc1ccc(C(=O)N2CCN(c3ccnc4cc(Cl)ccc34)CC2)cc1.O=C(O)C(F)(F)F`, the Inhibition in assay [1] is 93%; in assay [2], 43%; in assay [3] it was 2%.
For `O=C(O)C(F)(F)F.OC1(Cc2ccccc2)CCN(Cc2cccc(-c3c[nH]c4nc(NC5CCCC5)ncc34)c2)CC1`, in that order: 96%, 35% and 45%.
As to `CCOc1ccc2nc3cc(NC(=O)c4ccco4)ccc3c(N)c2c1`, the Inhibition is 100% in assay [1], 56% in assay [2] and 36% in assay [3].
For `Cc1cc(Nc2cccc(C#N)c2)nc(Nc2ccccc2C)n1`, in that order: 95%, 46% and 10%.
With `COc1cccc2c(NCCNc3ccnc4c(OC)cccc34)ccnc12.Cl`, the Inhibition stood at 93% in assay [1], 86% in assay [2] and 11% in assay [3].
`CCCC(=O)Nc1ccc(OCCN(Cc2ccccc2OC(F)(F)F)c2ccc(C(F)(F)F)c(C#N)c2)cc1`: the Inhibition in assay [1] came to 85%; in assay [2], 97%; in assay [3], 0%.
As for `COc1ccc(C(C(=O)NC2CCN(C[C@H](O)c3ccnc4ccc(OC)cc34)CC2)N2CCN(c3ccc(F)cc3)CC2)cc1` (some centres not stated), the values for the Inhibition in assay [1], in assay [2] and in assay [3] were 97%, 86% and 16%, respectively.
For the compound `Cc1cc(F)ccc1Oc1nc(Nc2ccc(N3CCOCC3)c(F)c2)nc2c1S(=O)(=O)CCC2.Cl`, the Inhibition is given as 96% in assay [1], 98% in assay [2] and 10% in assay [3].
For `COc1ccc(CNCCCCCCNCc2ccc(OC)c3ccccc23)c2ccccc12.Cl`, in that order: 100%, 49% and 100%.
Turning to `Cl.N=C(N)c1cc(Br)cc(NC(=O)Nc2cc(Br)cc(C(=N)N)c2)c1`, the Inhibition in assay [1] is 93%; in assay [2] it was 76%; in assay [3] it was 0%.
For `CCC(C)(C)NC(=O)C(c1cccc(OC)c1)N(C(=O)CNC(=O)c1cccs1)c1ccc2c(c1)OCCO2` (configuration not stated), in that order: 100%, 76% and 0%.
`Fc1ccc2[nH]c(-c3ccc(-c4ccc(CN5CCN(CCN6CCOCC6)CC5)cc4)cc3)nc2c1.O=C(O)C(F)(F)F`: the Inhibition was 100% in assay [1], 100% in assay [2] and 38% in assay [3].
`COCCNC(=O)c1ccc(OC2CCN(Cc3ccc(F)c(F)c3)CC2)c(Cl)c1`: the Inhibition in assay [1] turned out to be 88%; in assay [2] it was 73%; in assay [3] it was 8%.
As to `CN(C)CCN(Cc1ccccc1-c1ccc(CNCCc2ccccc2)cc1)C(=O)NC1CCCCC1.O=C(O)C(F)(F)F`, the Inhibition in assay [1] was 88%; in assay [2], 89%; in assay [3], 98%.
For `Brc1cc2c(cc1C=NNc1nc(=Nc3ccccc3)[nH]c(=Nc3ccccc3)[nH]1)OCO2`, in that order: 100%, 32% and 0%.
Consider `Cc1cccc2nc(-c3ccc(-c4ccc(NC(=O)C(C)CN(C)C)cc4)cc3)[nH]c12` (configuration not stated), for which the Inhibition in assay [1] worked out at 99%; in assay [2] it was 99%; in assay [3], 18%.
Turning to `Cn1cncc1CCN(Cc1ccc(-c2ccc(C(F)(F)F)cc2)cc1)C(=O)Cn1c(CCc2cccc(F)c2F)cc(=O)c2cccnc21`, the Inhibition in assay [1] is 100%; in assay [2], 97%; in assay [3] it was 44%.
Turning to `COc1ccccc1C(=O)Nc1ccc(Nc2nc(C)cc(N(C)C)n2)cc1`, the Inhibition amounted to 100% in assay [1], 76% in assay [2] and 1% in assay [3].
`CCCCc1cc(O)c2c(c1)OC(C)(C)C=C2C1=CCN(Cc2ccccc2)CC1`: the Inhibition is 98% in assay [1], 3% in assay [2] and 9% in assay [3].
Turning to `CCOc1ccc2c(=NN=Cc3cc(OC)c(OC)c(OC)c3)cc(C)[nH]c2c1`, the Inhibition in assay [1] was 100%; in assay [2] it was 99%; in assay [3], 18%.
Consider `O=C(C=Cc1ccc(Cl)c(Cl)c1)NCCCCCN1CCCC(CCCNS(=O)(=O)c2ccc(Br)cc2)C1` (configuration not stated), for which the Inhibition was determined as 88% in assay [1], 5% in assay [2] and 43% in assay [3].
